Results from PubChem BioAssay.
Values joined by “and” are separate entries in the source; they are usually repeats but may differ in a detail not shown here. Identical values can stand only once. Active and inactive are the calls of the source.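 How the source made its calls, unless noted: active means thallium flux through the channel raised or lowered by more than 3 SD from vehicle-only wells, actives on both sides; inactive means the rest.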

Columns and labels:
[1] = liver-stage malaria parasite growth inhibition, primary screen, cell-based, HepG2, luciferase luminescence, HepG2 viability (AID 624349; in the data active means parasite load remaining mostly below about 12%, no sharp cut-off; inactive means mostly above about 10%;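 further: 100% = mean of DMSO negative control wells on the same plate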); details: P. berghei liver stage in HepG2, luciferase luminescence, concentration not given here; parasite load remaining: stronger effect = lower value; viability: measured here: HepG2 viability without parasites
[2] = Cy5 fluorescence interference with SSB-bound oligo, artefact control for HCV NS3 helicase inhibitor project, biochemical, NIH Clinical Collection, E. coli SSB (AID 743268; call rule not given here)
[3] = system: Hepatitis C virus NS3 helicase; test: HCV NS3 helicase inhibitors, primary screen, biochemical, fluorescence polarization, NIH Clinical Collection (AID 743270; call rule not given here); details: NS3 helicase binding to Cy5-dT15 DNA, stronger effect = higher value, concentration not given here
[4] = target: Single-stranded DNA-binding protein (Escherichia coli (strain K12)) (UniProt P0AGE0); test: E. coli SSB displacement from DNA, counter-screen for HCV NS3 helicase inhibitor project, biochemical, fluorescence polarization, NIH Clinical Collection (AID 743271; in the data active means inhibition above about 28%); details: stronger effect = higher value, concentration not given here
[5] = fluorescence interference in NS3h assay format, artefact control for HCV NS3 helicase inhibitor project, biochemical, NIH Clinical Collection (AID 743272; call rule not given here;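 further: HCV NS3 helicase with a Cy5 labelled single stranded DNA probe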); details: fluorescence interference counterscreen, stronger effect = lower value
[6] = system: Neuropilin-2 / VEGF-C interaction (human); test: inhibitors of NRP2–VEGF-C binding, biochemical, microplate binding format, z-score (AID 743281; call rule not given here); details: microplate NRP2/VEGF-C binding assay; stronger effect = lower value
[7] = modulation of C. elegans fzo-1 (AID 1259413; call rule not given here;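 further: fzo-1 mutant C. elegans worms in liquid wells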); details: C. elegans fzo-1 modulator screen, mean read-out; stronger effect = higher value
[8] = sensitizers of A549 cells to miR-34 induction, primary screen, imaging, A549 dox-inducible miR-34, nuclei and caspase counts (AID 1347080;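 active means compounds whose cell count with miR-34 switched on is under 0.7 times the count with it off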); details: A549 miR-34 inducible, Hoechst nuclei count, 48 h
[9] = viability rescue of complex I mutant cybrids, primary screen, cell-based, galactose medium, ATP luminescence (AID 1645843;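 active means z-score of at least 1.8 in each of two replicates, scored against plate mean and spread of sample wells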;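 further: positive z means more ATP and so rescue of galactose-driven cybrid death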); details: complex I mutant cybrid cells, 72 h, stronger effect = higher value
F380Y = test: modulators of BK channel variants, profiling panel, selectivity assay, cell-based, U2OS BacMam, thallium flux, beta subunits (AID 1259406); details: at 30 µM;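 further: initial slope of Thallos dye fluorescence rise after thallium is added; log ratio against the mean of 0.3% DMSO vehicle wells on the same plate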
F380Y/beta2Delta = test: as above; details: at 30 µM
[10] = target: Calcium-activated potassium channel subunit alpha-1 (Homo sapiens) + Leucine-rich repeat-containing protein 26 (Homo sapiens) (UniProt Q12791+Q2I0M4); test: as above; details: F380Y/Slo1WT/gamma1, at 30 µM
Calcium-activated potassium channel subunit alpha-1 (Homo sapiens) + Leucine-rich repeat-containing protein 26 (Homo sapiens), sequence (Q2I0M4 whole entry, looked up, one chain of several): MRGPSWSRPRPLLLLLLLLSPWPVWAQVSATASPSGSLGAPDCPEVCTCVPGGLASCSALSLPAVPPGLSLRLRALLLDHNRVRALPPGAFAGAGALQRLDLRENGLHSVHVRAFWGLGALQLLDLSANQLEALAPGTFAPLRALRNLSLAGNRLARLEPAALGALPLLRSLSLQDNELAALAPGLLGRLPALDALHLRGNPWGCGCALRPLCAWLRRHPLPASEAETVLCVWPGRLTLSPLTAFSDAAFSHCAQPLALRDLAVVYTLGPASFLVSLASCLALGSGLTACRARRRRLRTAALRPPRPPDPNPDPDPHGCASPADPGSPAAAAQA

R275C = test: as above; details: at 30 µM
R275C/beta1 = test: as above; details: at 30 µM
R275C/beta2Delta = test: as above; details: at 30 µM
[11] = survival rescue of mitochondrial mutant cells in low glucose, primary screen, MELAS cybrids, Rieske KO mouse fibroblasts, CellTiter-Glo (AID 1508586;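 active means mean z-score across replicates of 1.96 or higher in either the MELAS or the Rieske mutant cell line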;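 further: z relative to plate mean and SD of compound and empty wells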)
[12] = stronger effect = lower value, cell number ratio, induced over uninduced
[13] = measured here: relative caspase fold change +Dox/-Dox
[14] = measured here: total cells with miR-34 induction, stronger effect = lower value
[15] = measured here: total cells without miR-34 induction

COc1cc(N)c(Cl)cc1C(=O)N[C@@H]1CCN(CCCOc2ccc(F)cc2)C[C@@H]1OC
parasite load remaining [1]: 13.5% (inactive)
viability [1]: 57.3%
fluorescence ratio [2]: 1 (inactive)
inhibition [3]: -2.77% (inactive)
inhibition [4]: -0.1% (inactive)
fluorescence ratio [5]: 0.96 (inactive)
z-score [6]: -0.527 (inactive)
mean signal [7]: 277 (inactive)
fold change [8, 12]: 0.991 (inactive)
fold change [8, 13]: 0.684
cell count [8, 14]: 6800
cell count [8, 15]: 6860
z-score [9]: -0.47 (inactive)
log fold change Tl+ flux (F380Y): 0.00662 (inactive)
log fold change Tl+ flux (F380Y/beta2Delta): 0.0148 (inactive)
log fold change Tl+ flux [10]: -0.0526 (inactive)
log fold change Tl+ flux (R275C): 0.0357 (inactive)
log fold change Tl+ flux (R275C/beta1): -0.0487 (inactive)
log fold change Tl+ flux (R275C/beta2Delta): 0.039 (inactive)

COCCCCC(=NOCCN)c1ccc(C(F)(F)F)cc1
parasite load remaining [1]: 46.6% (inactive)
viability [1]: 56.9%
fluorescence ratio [2]: 0.97 (inactive)
inhibition [3]: -1.98% (inactive)
inhibition [4]: -0.1% (inactive)
fluorescence ratio [5]: 0.89 (inactive)
fold change [8, 12]: 0.929 (inactive) and 0.879 (inactive) and 0.949 (inactive)
fold change [8, 13]: 2.57 and 0.586 and 0.773
cell count [8, 14]: 7760 and 8160 and 6370
cell count [8, 15]: 8360 and 9280 and 6710
z-score ([11]; MELAS cybrid survival, CellTiter-Glo 48 h, stronger effect = higher value): 0.785 (inactive) and -0.408 (inactive)
z-score ([11]; Rieske KO mouse fibroblast survival, CellTiter-Glo 72 h): 0.468 and -0.05
z-score [9]: -0.79 (inactive) and -1.17 (inactive)
log fold change Tl+ flux (F380Y): -0.0607 (inactive)
log fold change Tl+ flux (F380Y/beta2Delta): -0.0598 (inactive)
log fold change Tl+ flux [10]: -0.0791 (inactive)
log fold change Tl+ flux (R275C): -0.0449 (inactive)
log fold change Tl+ flux (R275C/beta1): 0.0249 (inactive)
log fold change Tl+ flux (R275C/beta2Delta): 0.0321 (inactive)

C[C@H]1O[C@@H](O[C@H]2[C@@H](O)C[C@H](O[C@H]3[C@@H](O)C[C@H](O[C@H]4CCC5(C)[C@H](CC[C@@H]6[C@@H]5C[C@@H](O)C5(C)C(C7=CC(=O)OC7)CCC65O)C4)O[C@@H]3C)O[C@@H]2C)C[C@H](O)[C@@H]1O (stereo partly specified)
mean signal [7]: 250 (inactive)

CCCC1O[C@@H]2C[C@H]3[C@@H]4CCC5=CC(=O)C=CC5(C)[C@H]4[C@@H](O)CC3(C)C2(C(=O)CO)O1 (stereo partly specified)
mean signal [7]: 259 (inactive)

CCC(=O)O[C@]1(C(=O)CCl)[C@@H](C)C[C@H]2[C@@H]3CCC4=CC(=O)C=CC4(C)[C@@]3(F)[C@@H](O)CC21C (stereo partly specified)
mean signal [7]: 254 (inactive)

CCC(=O)NS(=O)(=O)c1ccc(-c2c(-c3ccccc3)noc2C)cc1
parasite load remaining [1]: 75.3% (inactive)
viability [1]: 68.9%
z-score [6]: 1.11 (inactive)
mean signal [7]: 273 (inactive)
fold change [8, 12]: 0.873 (inactive)
fold change [8, 13]: 1.74
cell count [8, 14]: 9000
cell count [8, 15]: 10300
z-score [9]: 0.78 (inactive)
log fold change Tl+ flux (F380Y): 0.0552 (inactive)
log fold change Tl+ flux (F380Y/beta2Delta): 0.000846 (inactive)
log fold change Tl+ flux [10]: 0.0287 (inactive)
log fold change Tl+ flux (R275C): 0.0383 (inactive)
log fold change Tl+ flux (R275C/beta1): -0.00911 (inactive)
log fold change Tl+ flux (R275C/beta2Delta): -0.00297 (inactive)
